Assay results from the supplement of paper PMC10849652.
The full data set covers some 7,900 targets. This sample favours those with a hit. About 0.6% of all pairs of compound and target were hits.

Assays:
Experiment in all cases: log2 fold change, soluble protein after heating vs DMSO (PISA); higher = thermal stabilisation; K562 cells, 10 uM, 30 min; active = over 0.2 and 3.5 SD of the protein, either way, in both replicates (recomputed)
[1] = compound: Cc1ccc(NC(=O)c2ccc(CN3CC[C@H](N(C)C)C3)c(C(F)(F)F)c2)cc1Nc1nccc(-c2cncnc2)n1 [bafetinib]
Method in brief: (§1)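 K562 cells at 2×10^6 cells/mL were given 10 μM compound for 30 min. Aliquots then went through 3 min of heating across 48°C-58°C, were pooled, and were extracted in PBS with 0.5% NP-40 at 4°C, and the supernatant after 21,000xg for 90 min was quantified by TMTpro 16plex LC-MS/MS with channel sums equalised. Thermal stability relative to control samples, from duplicates, is given as log2 fold change.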

[2] = compound: Cc1cccc(CC(=O)N2CCc3c2ccc(-c2cn(C)c4ncnc(N)c24)c3F)n1
Method in brief: as §1

[3] = compound: Cc1cn(-c2cc(NC(=O)c3ccc(C)c(Nc4nccc(-c5cccnc5)n4)c3)cc(C(F)(F)F)c2)cn1 [nilotinib]
Method in brief: as §1

[4] = compound: Cc1nc(Nc2n[nH]c3c2CN(C(=O)N[C@H](CN(C)C)c2ccccc2)C3(C)C)c2sccc2n1
Method in brief: as §1

[5] = compound: Cc1nc(Nc2ncc(C(=O)Nc3c(C)cccc3Cl)s2)cc(N2CCN(CCO)CC2)n1 [dasatinib]
Method in brief: as §1

[6] = compound: Cc1ncc(-c2ccnc(Nc3ccc(S(C)(=O)=O)cc3)n2)n1C(C)C
Method in brief: as §1

[7] = compound: Cn1cc(-c2ccc3c(c2)CCN3C(=O)Cc2cccc(C(F)(F)F)c2)c2c(N)ncnc21
Method in brief: as §1

[8] = compound: Cn1cc(-c2ccc3nnc(C(F)(F)c4ccc5ncccc5c4)n3n2)cn1
Method in brief: as §1

[9] = compound: Cn1cncc1[C@@](N)(c1ccc(Cl)cc1)c1ccc2c(c1)c(-c1cccc(Cl)c1)cc(=O)n2C [tipifarnib]
Method in brief: as §1

[10] = compound: FC(F)(F)c1ccc(/C=C/c2nc(COc3ccc(CCCCn4ccnn4)cc3)co2)cc1 [mubritinib]
Method in brief: as §1

[11] = compound: NC(=O)Nc1cc(-c2cccc(F)c2)sc1C(=O)N[C@H]1CCCNC1
Method in brief: as §1

[12] = compound: NC(=O)c1cnc(N[C@@H]2CCCC[C@@H]2N)nc1Nc1cccc(-n2nccn2)c1
Method in brief: as §1

[13] = compound: NC1(c2ccc(-c3nc4ccn5c(=O)[nH]nc5c4cc3-c3ccccc3)cc2)CCC1
Method in brief: as §1

[14] = compound: NCC(=O)Nc1ccc(-n2nc(C(F)(F)F)cc2-c2ccc3c(ccc4ccccc43)c2)cc1
Method in brief: as §1

[15] = compound: Nc1ccccc1NC(=O)c1ccc(CNC(=O)OCc2cccnc2)cc1 [entinostat]
Method in brief: as §1

[16] = compound: O=C(CCCCCCC(=O)Nc1ccccc1)NO [vorinostat]
Method in brief: as §1

[17] = compound: O=C(CCCCCCNC(=O)c1cnc(N(c2ccccc2)c2ccccc2Cl)nc1)NO [citarinostat]
Method in brief: as §1

[18] = compound: O=C(O)c1ccc2c(c1)nc(Nc1cccc(Cl)c1)c1ccncc12 [silmitasertib]
Method in brief: as §1

[19] = compound: O=C1NC(=O)C(c2cnc3ccccn23)=C1c1cn2c3c(cc(F)cc13)CN(C(=O)N1CCCCC1)CC2
Method in brief: as §1

[20] = compound: c1cc(OCCN2CCCCC2)cc(-c2n[nH]c3ccc(-c4nnc[nH]4)cc23)c1
Method in brief: as §1

Measured: log2 fold change

TBRG4 (UniProt Q969Z0)
inactive: [1] -0.137 | [2] -0.035 | [3] -0.027 | [4] -0.291 | [5] -0.513 | [6] 0.006 | [7] 0.095 | [8] 0.003 | [9] -0.317 | [10] -0.277 | [11] -0.103 | [12] -0.172 | [13] -0.58 | [14] -0.255 | [15] 0.214 | [16] 0.201 | [17] 0.128 | [18] 0.074 | [19] -0.191 | [20] -0.086

SNRNP27 (UniProt Q8WVK2)
Chain of UniProt Q8WVK2 (Q8WVK2 whole entry, looked up): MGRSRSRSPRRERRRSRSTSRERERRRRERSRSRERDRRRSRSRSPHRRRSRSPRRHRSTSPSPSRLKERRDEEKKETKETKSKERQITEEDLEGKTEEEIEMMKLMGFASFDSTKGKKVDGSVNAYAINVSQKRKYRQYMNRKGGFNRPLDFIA
inactive: [1] -0.015 | [2] -0.079 | [3] 0.087 | [5] 0.045 | [6] -0.064 | [7] -0.078 | [8] 0.031 | [9] 0.032 | [10] 0.059 | [11] 0.022 | [12] -0.015 | [13] -0.034 | [14] -0.043 | [15] -0.024 | [16] -0.008 | [17] -0.003 | [18] 0.06 | [19] 0.038 | [20] -0.025
active: [4] -0.487

SRP68 (UniProt Q9UHB9)
inactive: [1] 0.043 | [2] 0.054 | [3] -0.118 | [4] -0.063 | [5] -0.098 | [6] 0.055 | [7] -0.026 | [8] -0.08 | [9] -0.119 | [10] 0.012 | [11] -0.068 | [12] -0.08 | [13] -0.094 | [14] -0.035 | [15] 0.101 | [16] 0.08 | [17] 0.095 | [18] 0.08 | [19] 0.096 | [20] -0.062

TBC1D5 isoform 2 (UniProt Q92609)
inactive: [1] -0.126 | [2] 0.017 | [3] -0.076 | [4] -0.052 | [5] -0.232 | [6] 0.007 | [7] -0.067 | [8] -0.005 | [9] -0.177 | [10] -0.017 | [11] -0.006 | [12] -0.103 | [13] -0.233 | [14] -0.058 | [15] 0.029 | [16] 0.086 | [17] 0.111 | [18] 0.031 | [19] -0.076 | [20] -0.094

STAT5A (UniProt P42229)
inactive: [1] 0.034 | [2] 0.208 | [3] -0.112 | [5] -0.191 | [6] -0.051 | [7] 0 | [8] 0.104 | [9] -0.107 | [11] -0.115 | [12] -0.112 | [13] -0.112 | [14] -0.115 | [15] 0.112 | [16] 0.061 | [17] 0.194 | [18] 0.037 | [19] -0.029 | [20] 0.061
active: [4] -0.338 | [10] 0.371

STXBP5 (UniProt Q5T5C0)
inactive: [1] -0.032 | [2] 0.017 | [3] 0.003 | [4] -0.025 | [5] -0.06 | [6] -0.003 | [7] 0.021 | [8] -0.026 | [9] -0.049 | [10] -0.021 | [11] 0.006 | [12] -0.022 | [13] -0.145 | [14] -0.033 | [15] -0.011 | [16] 0.004 | [17] 0.024 | [18] 0.041 | [19] -0.04 | [20] -0.003

STARD7 (UniProt Q9NQZ5)
inactive: [1] -0.043 | [2] 0.109 | [3] -0.057 | [4] 0.081 | [5] -0.035 | [6] 0.094 | [7] 0.021 | [8] -0.007 | [9] -0.026 | [10] 0.032 | [11] -0.048 | [12] -0.113 | [13] -0.088 | [14] 0.012 | [15] 0.008 | [16] 0.114 | [17] 0.073 | [18] -0.011 | [20] -0.089
active: [19] 0.341

THADA (UniProt Q6YHU6)
Chain of UniProt Q6YHU6 (Q6YHU6 whole entry, looked up): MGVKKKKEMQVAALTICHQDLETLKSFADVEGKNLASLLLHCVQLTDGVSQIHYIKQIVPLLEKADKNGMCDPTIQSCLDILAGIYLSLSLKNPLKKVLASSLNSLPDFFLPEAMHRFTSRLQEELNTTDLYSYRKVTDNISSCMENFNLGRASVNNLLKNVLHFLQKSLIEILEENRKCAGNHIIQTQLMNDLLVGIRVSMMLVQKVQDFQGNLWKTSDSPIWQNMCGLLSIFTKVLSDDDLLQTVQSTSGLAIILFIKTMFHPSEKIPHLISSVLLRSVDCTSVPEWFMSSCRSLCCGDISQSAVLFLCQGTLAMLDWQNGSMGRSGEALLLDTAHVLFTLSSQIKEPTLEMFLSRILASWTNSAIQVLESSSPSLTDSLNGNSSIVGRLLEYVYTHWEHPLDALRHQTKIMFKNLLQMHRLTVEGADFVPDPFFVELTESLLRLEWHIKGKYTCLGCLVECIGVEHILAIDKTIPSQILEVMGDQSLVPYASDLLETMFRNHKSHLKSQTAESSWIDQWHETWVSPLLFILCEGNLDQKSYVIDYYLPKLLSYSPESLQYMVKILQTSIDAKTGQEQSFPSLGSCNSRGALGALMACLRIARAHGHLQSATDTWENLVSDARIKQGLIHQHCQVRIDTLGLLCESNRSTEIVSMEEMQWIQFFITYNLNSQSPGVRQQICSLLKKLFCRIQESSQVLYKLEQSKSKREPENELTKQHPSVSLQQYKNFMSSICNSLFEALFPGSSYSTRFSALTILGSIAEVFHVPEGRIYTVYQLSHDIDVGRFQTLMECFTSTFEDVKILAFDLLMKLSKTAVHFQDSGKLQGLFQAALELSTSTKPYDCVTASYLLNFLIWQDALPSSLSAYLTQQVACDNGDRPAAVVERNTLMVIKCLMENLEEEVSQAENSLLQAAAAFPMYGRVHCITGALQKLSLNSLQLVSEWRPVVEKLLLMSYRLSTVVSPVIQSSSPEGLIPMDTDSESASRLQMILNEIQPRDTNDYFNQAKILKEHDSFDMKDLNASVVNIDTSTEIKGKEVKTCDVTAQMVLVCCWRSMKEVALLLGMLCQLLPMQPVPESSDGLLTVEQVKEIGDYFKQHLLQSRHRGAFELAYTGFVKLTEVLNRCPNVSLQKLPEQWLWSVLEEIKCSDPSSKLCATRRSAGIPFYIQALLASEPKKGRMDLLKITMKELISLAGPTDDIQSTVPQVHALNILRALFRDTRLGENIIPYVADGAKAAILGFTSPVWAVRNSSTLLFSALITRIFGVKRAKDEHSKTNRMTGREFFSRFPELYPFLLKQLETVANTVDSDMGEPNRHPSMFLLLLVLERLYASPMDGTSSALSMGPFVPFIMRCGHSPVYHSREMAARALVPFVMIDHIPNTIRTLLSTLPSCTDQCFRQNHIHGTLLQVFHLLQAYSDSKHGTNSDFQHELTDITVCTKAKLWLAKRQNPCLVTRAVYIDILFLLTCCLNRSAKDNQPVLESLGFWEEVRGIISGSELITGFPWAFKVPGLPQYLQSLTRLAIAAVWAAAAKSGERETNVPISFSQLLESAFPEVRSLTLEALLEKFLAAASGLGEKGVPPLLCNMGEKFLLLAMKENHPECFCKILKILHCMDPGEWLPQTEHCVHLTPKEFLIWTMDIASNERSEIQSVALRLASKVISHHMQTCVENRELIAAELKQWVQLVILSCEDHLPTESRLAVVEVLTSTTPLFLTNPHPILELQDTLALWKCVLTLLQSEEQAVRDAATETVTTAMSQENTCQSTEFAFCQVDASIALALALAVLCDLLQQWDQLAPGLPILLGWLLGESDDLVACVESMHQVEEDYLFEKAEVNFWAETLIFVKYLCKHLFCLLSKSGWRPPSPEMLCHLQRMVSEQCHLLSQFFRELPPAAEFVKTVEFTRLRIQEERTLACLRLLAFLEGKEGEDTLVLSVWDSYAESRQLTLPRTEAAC
inactive: [1] 0 | [2] 0.027 | [3] -0.068 | [4] 0.045 | [5] -0.15 | [6] -0.028 | [7] 0.098 | [8] 0.055 | [9] -0.1 | [10] 0.123 | [11] 0.004 | [12] -0.085 | [13] -0.147 | [14] -0.082 | [15] 0.014 | [16] -0.001 | [17] 0.121 | [18] -0.061 | [19] -0.025 | [20] -0.013

SNRNP40 (UniProt Q96DI7)
Chain of UniProt Q96DI7 (Q96DI7 whole entry, looked up): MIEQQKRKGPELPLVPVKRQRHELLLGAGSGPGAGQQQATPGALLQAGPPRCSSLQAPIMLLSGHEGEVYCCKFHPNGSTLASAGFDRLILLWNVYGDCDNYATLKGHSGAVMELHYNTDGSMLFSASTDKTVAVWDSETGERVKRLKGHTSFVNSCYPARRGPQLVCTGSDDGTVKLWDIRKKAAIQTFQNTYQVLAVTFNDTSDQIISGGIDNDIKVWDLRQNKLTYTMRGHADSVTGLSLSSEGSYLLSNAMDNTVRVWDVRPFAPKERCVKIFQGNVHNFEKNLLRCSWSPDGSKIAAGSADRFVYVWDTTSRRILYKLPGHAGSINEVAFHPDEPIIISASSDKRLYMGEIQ
inactive: [1] 0.018 | [2] -0.023 | [3] 0.054 | [4] 0.166 | [5] 0.1 | [6] 0.119 | [7] -0.051 | [8] -0.021 | [9] 0.038 | [10] 0.006 | [11] 0.017 | [12] -0.017 | [13] 0.065 | [14] -0.011 | [15] -0.067 | [16] -0.018 | [17] -0.008 | [18] 0.058 | [19] 0.04 | [20] -0.121

SNX12 isoform 1 (UniProt Q9UMY4)
inactive: [1] -0.067 | [2] 0.042 | [3] -0.038 | [4] -0.016 | [5] -0.043 | [6] -0.191 | [7] 0.038 | [8] 0.008 | [9] -0.015 | [10] -0.009 | [11] -0.022 | [14] 0.019 | [15] 0.046 | [16] 0.035 | [17] 0.102 | [18] 0.06 | [19] -0.081 | [20] -0.066
active: [12] -0.225 | [13] -0.22

SLC6A6 (UniProt P31641)
Chain of UniProt P31641 (P31641 whole entry, looked up): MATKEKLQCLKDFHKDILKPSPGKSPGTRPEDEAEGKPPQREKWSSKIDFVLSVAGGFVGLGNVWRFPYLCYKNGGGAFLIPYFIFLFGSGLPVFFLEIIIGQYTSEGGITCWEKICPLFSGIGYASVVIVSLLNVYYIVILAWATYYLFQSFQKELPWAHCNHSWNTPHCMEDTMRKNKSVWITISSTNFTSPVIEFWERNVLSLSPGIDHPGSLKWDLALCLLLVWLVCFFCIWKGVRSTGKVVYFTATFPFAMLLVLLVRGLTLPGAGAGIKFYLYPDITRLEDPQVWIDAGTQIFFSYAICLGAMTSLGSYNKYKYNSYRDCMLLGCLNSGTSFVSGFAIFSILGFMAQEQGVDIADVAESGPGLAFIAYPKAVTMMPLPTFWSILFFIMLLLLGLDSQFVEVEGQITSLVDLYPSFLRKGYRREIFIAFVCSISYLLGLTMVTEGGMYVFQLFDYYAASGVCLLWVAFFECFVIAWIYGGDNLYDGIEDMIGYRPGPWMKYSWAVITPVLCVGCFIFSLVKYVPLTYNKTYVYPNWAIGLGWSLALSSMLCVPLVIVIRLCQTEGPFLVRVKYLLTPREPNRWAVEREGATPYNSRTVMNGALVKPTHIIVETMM
inactive: [1] -0.001 | [2] -0.018 | [3] 0.064 | [4] -0.015 | [5] -0.069 | [6] 0.068 | [7] -0.011 | [8] -0.006 | [9] 0.002 | [10] 0.024 | [11] -0.099 | [12] 0.03 | [13] 0.024 | [14] -0.19 | [15] -0.031 | [16] -0.059 | [17] 0.065 | [18] 0.039 | [19] 0.086
active: [20] 0.269

SLC27A4 (UniProt Q6P1M0)
inactive: [1] -0.026 | [2] 0.022 | [3] -0.098 | [4] -0.101 | [5] -0.113 | [6] 0.011 | [7] 0.003 | [8] 0.009 | [9] 0.124 | [11] -0.086 | [12] -0.043 | [13] -0.034 | [14] 0.016 | [15] -0.024 | [16] 0 | [17] 0.043 | [18] 0.022 | [19] -0.073 | [20] -0.1
active: [10] 0.598

TELO2 (UniProt Q9Y4R8)
inactive: [1] 0.069 | [2] 0.158 | [3] -0.023 | [4] -0.041 | [5] -0.039 | [6] 0.039 | [7] -0.058 | [8] 0.046 | [9] -0.185 | [10] 0.103 | [11] -0.039 | [12] -0.1 | [13] -0.207 | [14] 0.037 | [15] 0.039 | [16] 0.137 | [17] 0.009 | [18] 0.067 | [19] 0.117 | [20] -0.075

TBCD (UniProt Q9BTW9)
Chain of UniProt Q9BTW9 (Q9BTW9 whole entry, looked up): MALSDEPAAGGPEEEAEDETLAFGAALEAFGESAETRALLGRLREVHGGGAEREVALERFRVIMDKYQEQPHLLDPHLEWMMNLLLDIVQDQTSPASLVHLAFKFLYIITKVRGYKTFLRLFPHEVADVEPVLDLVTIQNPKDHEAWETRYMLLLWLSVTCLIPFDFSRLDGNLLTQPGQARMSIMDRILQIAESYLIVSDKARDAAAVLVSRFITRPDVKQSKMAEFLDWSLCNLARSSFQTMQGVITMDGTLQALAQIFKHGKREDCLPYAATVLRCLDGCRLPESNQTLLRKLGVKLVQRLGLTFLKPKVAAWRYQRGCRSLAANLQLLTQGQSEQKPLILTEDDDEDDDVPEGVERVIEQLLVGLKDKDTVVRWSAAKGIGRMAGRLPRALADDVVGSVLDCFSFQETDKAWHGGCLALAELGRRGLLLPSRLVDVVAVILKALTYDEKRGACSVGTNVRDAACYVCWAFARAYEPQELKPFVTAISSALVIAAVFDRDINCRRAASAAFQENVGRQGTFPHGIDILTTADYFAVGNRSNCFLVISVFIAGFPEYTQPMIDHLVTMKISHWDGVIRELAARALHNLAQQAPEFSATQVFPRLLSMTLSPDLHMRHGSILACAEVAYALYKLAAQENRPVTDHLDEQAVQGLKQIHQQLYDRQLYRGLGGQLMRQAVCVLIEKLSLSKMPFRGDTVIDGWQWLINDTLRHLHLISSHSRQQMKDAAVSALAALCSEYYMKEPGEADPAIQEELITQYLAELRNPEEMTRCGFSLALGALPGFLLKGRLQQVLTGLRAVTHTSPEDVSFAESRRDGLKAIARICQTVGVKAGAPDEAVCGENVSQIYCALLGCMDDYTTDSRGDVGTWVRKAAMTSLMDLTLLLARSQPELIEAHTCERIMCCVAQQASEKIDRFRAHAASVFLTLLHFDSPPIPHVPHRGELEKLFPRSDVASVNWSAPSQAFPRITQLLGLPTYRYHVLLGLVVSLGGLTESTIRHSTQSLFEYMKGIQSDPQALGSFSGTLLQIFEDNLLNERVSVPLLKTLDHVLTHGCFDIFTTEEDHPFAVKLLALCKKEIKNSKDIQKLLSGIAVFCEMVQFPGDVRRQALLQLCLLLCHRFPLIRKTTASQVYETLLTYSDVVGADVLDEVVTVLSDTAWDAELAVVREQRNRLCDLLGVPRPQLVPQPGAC
inactive: [1] -0.064 | [2] 0.029 | [3] -0.101 | [4] -0.078 | [5] -0.086 | [6] -0.025 | [7] 0.007 | [8] 0.025 | [9] -0.038 | [10] -0.039 | [11] 0.003 | [12] -0.057 | [13] -0.146 | [14] -0.03 | [15] 0.03 | [16] -0.013 | [17] 0.028 | [18] 0.039 | [19] -0.001 | [20] -0.063

SSRP1 (UniProt Q08945)
Chain of UniProt Q08945 (Q08945 whole entry, looked up): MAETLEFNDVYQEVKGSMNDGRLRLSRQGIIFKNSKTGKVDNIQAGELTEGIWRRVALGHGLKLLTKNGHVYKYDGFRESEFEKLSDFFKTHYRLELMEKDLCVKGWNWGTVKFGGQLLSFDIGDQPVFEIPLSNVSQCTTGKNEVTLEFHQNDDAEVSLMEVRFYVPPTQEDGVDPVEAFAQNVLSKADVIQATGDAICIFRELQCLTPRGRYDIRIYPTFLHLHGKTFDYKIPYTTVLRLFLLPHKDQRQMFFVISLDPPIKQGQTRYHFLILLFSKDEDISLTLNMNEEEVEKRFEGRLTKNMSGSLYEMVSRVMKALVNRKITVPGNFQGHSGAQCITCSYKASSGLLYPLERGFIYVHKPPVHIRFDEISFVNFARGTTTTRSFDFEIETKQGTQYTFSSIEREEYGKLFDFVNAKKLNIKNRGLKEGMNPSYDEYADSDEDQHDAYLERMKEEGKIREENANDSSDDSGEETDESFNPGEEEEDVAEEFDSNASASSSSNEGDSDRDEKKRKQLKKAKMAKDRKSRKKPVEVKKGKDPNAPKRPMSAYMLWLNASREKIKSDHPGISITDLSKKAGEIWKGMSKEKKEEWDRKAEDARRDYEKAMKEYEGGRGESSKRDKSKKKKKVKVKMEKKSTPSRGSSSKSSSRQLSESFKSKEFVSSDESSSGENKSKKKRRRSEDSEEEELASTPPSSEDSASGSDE
inactive: [1] 0.007 | [2] 0.015 | [3] -0.025 | [4] -0.175 | [5] -0.059 | [6] -0.075 | [7] 0.03 | [8] -0.033 | [9] 0 | [10] 0.009 | [11] -0.017 | [12] -0.012 | [13] -0.078 | [14] 0.003 | [15] 0.007 | [16] 0.059 | [17] 0.155 | [18] 0.007 | [19] -0.171 | [20] -0.013

SRSF4 (UniProt Q08170)
inactive: [1] 0.215 | [2] -0.064 | [3] 0.013 | [5] 0.109 | [6] 0.028 | [7] -0.166 | [8] -0.14 | [9] 0.127 | [10] -0.109 | [11] -0.059 | [12] 0.036 | [13] 0.196 | [14] 0.03 | [15] -0.002 | [16] -0.02 | [17] -0.028 | [18] -0.005 | [19] 0.206 | [20] -0.228
active: [4] -0.602
